Assay outcomes (PubChem)
A selection: hits, their analogues and other compounds. The true share with any hit is near 19%.
TDP1 cell CPT: growth inhibition of DT40 Tdp1-/-;hTDP1 cells with camptothecin (screen for TDP1 inhibitors) | chicken DT40 Tdp1-/-;hTDP1 cells + 20 nM CPT, ATP luminescence, 48 h | Potency, µM (highest dose often 46.2 µM), for the others: at the highest dose activity change, negative = growth inhibition, most hits filed as inhibitors | actives 12% (n = 420,000) | AID 686979; further: potency means the concentration at half of the fitted maximal effect; nearly all actives have a fitted effect of over 55% in size
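Chicken DT40 Tdp1-/- cells complemented with human TDP1, 400 cells/well, exposed to compounds plus 20 nM camptothecin for at least 48 h at 37 C; viability read as ATP content by CellTiter-Glo luminescence.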
TDP1 block: TDP1 (human) enzyme inhibition | Q9NUW8 | recombinant TDP1, AlphaScreen DNA substrate cleavage | Potency, µM (doses to about 130 µM), inactives show top-dose activity change, negative = inhibition, hits mostly inhibitors | actives 0.28% (n = 350,000) | AID 485290; further: potency means the concentration at half of the fitted maximal effect; nearly all actives have a fitted effect of over 40% in size
Target sequence (Q9NUW8 whole entry, looked up): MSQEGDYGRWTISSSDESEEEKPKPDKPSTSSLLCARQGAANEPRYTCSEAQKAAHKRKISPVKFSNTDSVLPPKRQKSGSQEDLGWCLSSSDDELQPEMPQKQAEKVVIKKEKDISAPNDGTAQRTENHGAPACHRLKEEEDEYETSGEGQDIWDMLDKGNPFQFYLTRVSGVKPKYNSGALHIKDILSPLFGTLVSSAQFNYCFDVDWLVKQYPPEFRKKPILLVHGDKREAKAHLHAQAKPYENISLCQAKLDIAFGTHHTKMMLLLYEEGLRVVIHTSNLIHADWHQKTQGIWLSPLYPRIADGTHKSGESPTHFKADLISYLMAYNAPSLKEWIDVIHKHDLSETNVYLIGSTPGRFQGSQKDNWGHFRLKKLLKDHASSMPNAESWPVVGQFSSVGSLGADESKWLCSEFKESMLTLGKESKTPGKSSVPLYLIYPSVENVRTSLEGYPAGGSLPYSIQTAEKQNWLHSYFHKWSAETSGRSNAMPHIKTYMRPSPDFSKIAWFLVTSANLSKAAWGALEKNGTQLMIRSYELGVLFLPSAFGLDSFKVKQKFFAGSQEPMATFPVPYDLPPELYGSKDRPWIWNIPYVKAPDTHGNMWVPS
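Recombinant E. coli-expressed Tdp1 (1 nM) preincubated with compound 15 min at RT, then 5'-biotin/3'-phosphotyrosine-FITC DNA substrate (15 nM) added for 5 min. AlphaScreen beads (10 ug/ml) added, 10 min RT; tyrosine-FITC cleavage read as signal loss.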
IL-1B inflam inh: inflammasome signaling inhibition, IL-1 beta readout | THP-1 LPS/ATP IL-1B secretion, AlphaLISA, 16 h; stronger effect = lower value | activity change, % at 57.5 µM | actives 4.7% (n = 360,000) | AID 743279; in the data active means activity change below about -50%; inconclusive means mostly about -30% to -49%
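Secreted IL-1B measured by AlphaLISA bead assay after 16 h compound exposure of THP-1 cells; compounds (final up to 57.5 uM) added 1 h before LPS (250 ng/mL) and ATP (1.25 mM) stimulation; lower signal means less secretion.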
ELG1 repair inh: inhibitors of ELG1-dependent DNA repair in HEK293T cells. Potency, µM (series often up to 46.1 µM), inactives show top-dose activity change, negative = inhibition, actives largely listed as inhibitors. actives 2.3% (n = 330,000). HEK293T ELG1-luciferase reporter, luminescence, 16 h; DNA damage induced by 5-fluorouridine. AID 504467; further: potency means the concentration at half of the fitted maximal effect; nearly all actives have a fitted effect of over 55% in size
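In this reporter screen, reduction of luminescence relative to DMSO vehicle indicated activity. Compounds and 5-fluorouridine were added together to 2,000 cells per well, incubated for 16 hr at 37 °C, then developed with ONE-Glo.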
TDP1 cell noCPT: qHTS for Inhibitors of human tyrosyl-DNA phosphodiesterase 1 (TDP1): qHTS in cells in absence of CPT | DT40 Tdp1-/- hTDP1 cells, no CPT, ATP luminescence, 48 h | Potency, µM (series often up to 46.2 µM), inactives show at the top dose activity change, negative = growth inhibition, usual class: inhibitors | actives 15% (n = 420,000) | AID 686978, 2013; further: potency means the concentration at half of the fitted maximal effect; nearly all actives have a fitted effect of over 55% in size
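Luminescent ATP content (CellTiter-Glo) served as the growth readout. Knockout chicken DT40 cells expressing human TDP1 were exposed to compounds without camptothecin for a minimum 48 hr at 37 °C.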
Giardia kill: kills Giardia lamblia; AID 540267; activity change, % at 7.66 µM, hits read low; actives 0.15% (n = 340,000); Giardia lamblia trophozoite viability; in the data active means activity change below about -80%; inconclusive means between about -30% and that limit;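 further: parasites exposed to compound for two days anaerobically before the ATP read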
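Compounds were tested on trophozoites seeded at 100 cells/well and held 48 hrs at 37 deg C anaerobically. An ATP-based luminescent kit measured the remaining live cells.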
Starred values were filed as active, the others as inactive; ? = inconclusive; . = not tested or not shown; [ ] = dose if it differs, or a comment. Unless noted, the call rests on the fitted dose curve; in most records, active means well fitted curve in the direction sought with a large enough effect; inconclusive means small, poorly fitted or top-dose-only effect, or another doubt; inactive means no such curve, though single readings can be large; an effect the other way counts as inactive or inconclusive. On the % scale 0 is the no-effect control and ±100 the full control effect.

SMILES	TDP1 cell CPT	TDP1 block	IL-1B inflam inh	ELG1 repair inh	TDP1 cell noCPT	Giardia kill
CN1C(=O)c2ccccc2C1=O	?	.	.	.	-24%[92.5 µM]	.
CCN1C(=O)C(O)(CC(=O)C(C)(C)C)c2cc(Br)ccc21 (centres undefined)	-8%	-5%	6	0%	?	7
Clc1ccc(-c2cc3ncc4c(n3n2)-c2ccccc2OC4)cc1	3%	1%	.	.	-21%	.
NS(=O)(=O)c1cccc(NC(=O)c2cc(-c3cccs3)nc3ccccc23)c1	21µM*	5%	-18	?	15µM*	5
O=C(CN1C(=O)COc2ccc(S(=O)(=O)N3CCOCC3)cc21)N1CCN(c2ccc(Cl)cc2)CC1	.	1%	.	.	.	.
CCN(c1ccccc1)S(=O)(=O)c1cccc(C(=O)NCC(c2ccco2)N2CCCC2)c1 (centres undefined)	?	5%	-19	-8%	?	8
Cc1ccc(-c2nc(CS(=O)CC(=O)N3CCN(c4ccc(F)cc4)CC3)c(C)o2)cc1 (centres undefined)	?	7%	-27	-16%	15µM*	1
CC(=O)Nc1ccc2nc(-c3cc(C)ccc3C)[nH]c2c1	3.3µM*	-2%[12.3 µM]	.	.	3.3µM*	.
NCCCCCCNS(=O)(=O)c1cccc2ccccc12	16µM*	8%	.	.	14µM*	.
O=C(Cc1c[nH]c2ccccc12)NCc1ccc2c(c1)OCO2	-26%	8%	3	12µM*	?	-16
COc1cc(CCN2C(=O)c3cccc4cccc(c34)C2=O)c(S(=O)(=O)NCCCO)cc1OC	?	-2%	8	5.8µM*	?	2
Cc1c(C(=O)NCc2ccc(S(N)(=O)=O)cc2)oc2ccc(Cl)cc12	-10%	-5%	1	13%	-7%	-8
C=CCNC(=O)/C(C#N)=C\c1cc(Cl)c(O)c(OCC)c1	-1%	3%	10	10%	-2%	-4
O=C(COCc1cc(-c2cccs2)on1)N1CCN(c2ccc(F)cc2)CC1	18µM*	0%	.	.	15µM*	.
C[C@H](CO)N1C[C@H](C)[C@H](CN(C)S(=O)(=O)c2cccs2)Oc2ncc(-c3cc4ccccc4o3)cc2C1=O	23µM*	.	-4	.	15µM*	.
CCN(CC)c1ccc(CNc2ccc3c(c2)ncn3CC)cc1	?	.	-96*	1%	-26%	-13
CCCn1c(CNc2ccc(Br)cc2)nc2ccccc21	23µM*	7%	-28	-15%	?	-8
C=CCNC(=S)N(C1CCCCC1)C1CCCCC1	?	-1%	0	2%	23µM*	2
CCOc1ccc(N(CC(=O)Nc2ccc(C)cc2)S(=O)(=O)c2c(C)noc2C)cc1	?	-1%	-11	?	-27%	-23
CC1(C)C2CCC1(CS(=O)(=O)NCc1ccc(C(F)(F)F)cc1)C(=O)C2 (centres undefined)	?	.	-23	?	12µM*	7
O=C(Nc1nnc(-c2ccc(Cl)cc2)o1)C1CCCCC1	?	.	8	4%	18µM*	-11
CC(=O)Nc1ccc(NC(=O)CC2SC(=O)N(CC(=O)c3ccccc3)C2=O)cc1 (centres undefined)	18µM*	0%	-5	11%	21µM*	-2
O=C1C(=C2CCCCC2)SC(=S)N1Cc1ccco1	?	0%	11	-14%	16µM*	-12
O=C1COc2cc(S(=O)(=O)NCc3ccco3)c(Cl)cc2N1	18µM*	56µM*	.	.	?	.
COc1ccc(N2C(=O)CSC23CCCCC3)cc1	-13%	5%	-1	-5%	?	-3
Cc1ccc(OCC(=O)NNC(=O)c2ccc3c(=O)n4c(nc3c2)CCC4)cc1	1%	1%	-5	22%	-5%	-10
CCOC(=O)c1cc(-c2ccccc2)sc1NC(=O)CC	-17%	1%	-5	-15%	-29%	0
